Most compounds without a hit are left out; they make up all but 21% or so of the library.
Pf growth 96h: inhibits malaria parasite growth, 96 h. P. falciparum luciferase reporter growth, 96 h. Potency, µM (series often up to 28.7 µM), for inactives: top-dose activity change, negative = inhibition, hits mostly inhibitors. actives 6.9% (n = 320,000). AID 504834; also: potency is read from the fitted curve at half-maximal effect; % is scaled to controls: 0 for no effect and ±100 for the full control effect
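Readout is luminescence from an integrated firefly luciferase in P. falciparum. Red cells, 2% hematocrit and 0.05% parasitemia final, were cultured with compound through two parasite generations (96 hours) at 37 C, 5% CO2.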
HCV inhibitor: HCV inhibition. Huh7.5.1 HCVcc-Cre infection, luciferase reporter, 44 h. Potency, µM (doses to about 41.8 µM), for inactives: at the highest dose activity change, negative = inhibition, actives largely listed as inhibitors. actives 3.4% (n = 340,000). AID 651820; also: potency is read from the fitted curve at half-maximal effect; % is scaled to controls: 0 for no effect and ±100 for the full control effect
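Seed cells (1,000/well) for 4 h; treat with compound and infect with HCVcc-Cre, moi about 0.5. Incubate 44 h, then detect luciferase activity.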
AMA1 RON2 block: AMA1-RON2 (P. falciparum) interaction inhibition | actives 0.2% (n = 360,000) | AlphaScreen AMA1-biotinylated RON2 peptide binding | Potency, µM (highest dose often 58.2 µM), for inactives: at the highest dose activity change, negative = inhibition, actives largely listed as inhibitors;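 also: potency is read from the fitted curve at half-maximal effect; 0% = vehicle wells and -100% = peptide control; nearly all actives have a fitted effect of over 45% in size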
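AMA1 (3D7) with his tag at 25 nM final met compounds first, then biotinylated RON2 peptide at 25 nM; detection used donor plus acceptor beads, 10 µg/mL apiece, read by AlphaScreen after 30 min at room temperature.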
Pf growth 48h: inhibits P. falciparum growth in the first generation, 48 h. P. falciparum luciferase growth in erythrocytes, 48 h. Potency, µM (titrated, usually from 28.7 µM), without a hit: top-dose activity change, negative = inhibition, actives largely listed as inhibitors. actives 5.9% (n = 310,000). AID 504832; also: potency is read from the fitted curve at half-maximal effect; % is scaled to controls: 0 for no effect and ±100 for the full control effect
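Cell-based growth assay: transgenic P. falciparum expressing firefly luciferase, cultured in red cells within RPMI 1640 containing 0.5% w/v Albumax, 24 mM bicarbonate and gentamycin. A drop in luciferase activity indicates inhibition.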
CHX counter: counter-screen for Shiga toxin inhibitors: cycloheximide protein synthesis inhibition; cell reporter, cycloheximide protein synthesis inhibition counterscreen; max response, %; actives 12% (n = 300,000); in the data active = max response mostly above about 13%, no sharp cut-off; inactive = mostly below about 14%; also: read at 38.3 µM for the half of the compounds with a filed dose; 0% is about no effect
Shiga toxin inh: inhibitors of Shiga toxin in Vero cells; actives 9.2% (n = 290,000); inhibition, % at 38.7 µM; Vero cells, Shiga toxin protein synthesis inhibition reporter; AID 2315; in the data active = inhibition mostly above about 28%, no sharp cut-off; inactive = mostly below about 43%; also: 0% is about no effect
Starred values were filed as active, the others as inactive; i = inactive; ? = inconclusive; / = not tested or not shown; + = active, no number. Unless noted, calls follow the shape of the dose curve; as a rule, active = well fitted curve in the direction sought with a large enough effect; inconclusive = small, poorly fitted or top-dose-only effect, or another doubt; inactive = no such curve, though single readings can be large; an effect the other way counts as inactive or inconclusive.

SMILES | Pf growth 96h | HCV inhibitor | AMA1 RON2 block | Pf growth 48h | CHX counter | Shiga toxin inh
O=C(CC1C(=O)NCCN1Cc1ccoc1)NCCCn1ncc2ccccc21 (centres undefined) | 0% | 5% | 6% | -15% | 8 | 43
CNc1cnc(-c2cccc(C(=O)N3CCOCC3)c2)cn1 | / | / | 16% | / | / | /
Cc1cc(NCC2CCCO2)n2c(nc3ccccc32)c1C#N (centres undefined) | ? | -24% | -5% | ? | 1 | -15
O=C(CN1CCN(Cc2ccccc2)CC1)Nc1cccc(Cl)c1 | 1% | 0% | -4% | 3% | 1 | -5
C=CCNc1nnc(Cc2ccc(C(C)C)cc2)c(=O)[nH]1 | ? | 6% | -5% | ? | 1 | 16
Cc1ccc(N2CC(NC(=O)C3CC3)CC2=O)cc1 (centres undefined) | -1% | 6% | 13% | 5% | / | /
COc1ccc(CNC(=O)COC(=O)c2cc3ccccc3o2)cc1 | 1% | 1% | -3% | -1% | / | /
CCCCOc1cc(C)nc(NCc2ccccc2)n1 | ? | -9% | 30% | 13µM* | 14 | 8
c1ccc(C(c2nnnn2Cc2ccco2)N2CCN(c3nc4ccccc4s3)CC2)cc1 (centres undefined) | / | ? | -1% | ? | 31* | 58*
O=C(COC(=O)C1CC1)Nc1ccc2c(c1)OCO2 | 61% | 16% | -11% | -6% | 36* | 52
CN1CCN(c2ccc(Nc3ccnc4cc(Cl)ccc34)cc2)CC1 | ? | ? | 13% | 0.026µM* | 2 | 72
O=C(CCc1ccccc1)N1CCCC1 | ? | 14% | -3% | 13% | 1 | -2
Nn1c(SCc2cn3cc(Cl)ccc3n2)nnc1-c1ccncc1 | 2% | 9% | 0% | -3% | 2 | -2
COc1cccc(NC(=S)NCc2ccccc2)c1 | 3% | -10% | -1% | ? | 22* | 33*
CCOC(=O)CSc1nc2sc3c(c2c(=O)n1-c1ccc(OCC)cc1)CCN(C)C3 | 0.74µM* | ? | 10% | 13µM* | 5 | -5
O=C1NC[C@H](CCCCN2CCN(Cc3ccccc3)C(=O)C2=O)N(Cc2ccccc2)C1=O | / | / | -3% | / | / | /
COc1cccc(-c2nnc(N(C)C(=O)C3CCOC3)s2)c1 (centres undefined) | ? | 11% | 13% | 43% | 29* | 58*
CC(C)C(C(=O)NC1CCCC1)N(CC1CCCO1)C(=O)CNS(=O)(=O)c1ccccc1 (centres undefined) | 4% | 3% | 18% | -17% | -6 | -5
Cc1nnc(Cn2cnc3c2c(=O)n(C)c(=O)n3C)o1 | 12% | 9% | -5% | -12% | 8 | 24
O=C(Nc1ccon1)c1ccc(Br)s1 | -3% | -5% | -4% | 21% | 25* | 57*
CC(=O)Nc1cccc(C(=O)OCC(=O)Nc2ccc(Cl)cn2)c1 | 6% | 11% | -10% | 49% | / | /
CC1(C)Cc2nc3sc4c(=O)n(Cc5ccccc5)cnc4c3cc2CS1 | 36% | ? | -20% | 13% | -2 | 8
OC[C@H]1O[C@@H](c2nc3ccc(-c4nc(-c5ccc(Br)cc5)no4)cc3[nH]2)C[C@@H]1O | / | / | -3% | / | / | /
Cc1cccc(Nc2nc(N)nc(CSc3nccn3C)n2)c1 | 0% | 1% | 8% | 105% | 11 | 51*
CCCCCOC(=O)CSc1n[nH]c(=O)[nH]c1=O | / | 20% | 3% | 8% | 9 | -20
CCNC(=S)NNC(=O)c1cc(-c2ccccc2C)nc2ccccc12 | ? | 8% | 44% | ? | 2 | 19
Cc1cc(F)ccc1N1CCC(N2CCN(CCC(C)C)C(CCO)C2)CC1 (centres undefined) | 1% | 10µM* | -12% | ? | 1 | -20
CCOc1ccc(-c2nnn(CC(=O)Nc3cccc(OC)c3)n2)cc1OCC | 12µM* | ? | -3% | -23% | 1 | -2
COc1cccc(CCNC(=O)c2ccc(C#N)cc2)c1 | -54% | 4% | -4% | 19% | 21* | 38*
COc1ccc(-c2nn(-c3ccccc3)cc2/C=C/C(=O)NCCCn2ccnc2)cc1OC | 10µM* | -19% | -16% | 12µM* | -6 | -5
